Reference: PubChem BioAssay AID1508600 (Functional Genomics Laboratory (NCATS/FGL), 2020)
The campaign covered roughly 53,000 sequences. About 3,700 (7%) were called active.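 How the source made its calls: active means gene knockdowns whose robust z-score for IL-1 alpha signal is at least 2 or at most -2, so actives lie on both sides; inactive means the rest.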 Only a selection was taken, and actives are over-represented in it overall.

assay: Components of the Cytosolic LPS Sensing Pathway: Gene Identification via Genome-wide siRNA Screen; settings: RAW264.7 macrophages, IL-1a HTRF, actives lie on both sides, screened at 100 nM (by protocol), cells primed 5 h with Pam3CSK4 first;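 further: robust z of the log signal after scaling to non-targeting control siRNA wells of the plate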
In short: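 RAW264.7 mouse macrophages reverse-transfected with single siRNAs (100 nM final) for 48h, primed with Pam3CSK4 for 5 hours, then transfected with LipidA for 24 hour. Supernatant IL-1a read by HTRF; values normalized to negative-control median, log-transformed robust z-scores.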

Sequence	z-score
CCAAAUGACUAGCACCAGUTT against Arl5c	-2.22 (active)
CCACUUUCAACUUUCCGCATT against Fgd5	-1.94 (inactive)
CCAGGAUCCUGUUUCUGACTT against AF067061	2.19 (active)
GAGGGAUAUGUGAAGCCUCTT against Mospd3	-0.806 (inactive)
GCAGAACUUGACCACUGCCTT against Defb2	2.58 (active)
GGAACCAACAGAGAAAACUTT against Hr	0.317 (inactive)
GCUCUUCUCAAGUAUGACGTT against Chrna6	0.717 (inactive)
GCGCGAUUCAGAGGUUUCATT against Raver2	0.238 (inactive)
GCAGUCCAAAAAAUUCGGUTT against Stox2	-2.15 (active)
GCUUUCAUAGCUGGAAACCTT against Olfr173	0.452 (inactive)
GGUUGUUGGAAAAAUAGAUTT against Tmem175	-0.0383 (inactive)
GGCCACUUGUCUCAUUGUGTT against Xlr4c	-1.93 (inactive)
GGCAAAAGAACAAGAAACUTT against Orc1	-2.09 (active)
GGAACAGUUACUUGAGAGUTT against Zfp786	0.759 (inactive)
GGCACCCUCAAGAAAGCGUTT against Nol6	-1.34 (inactive)
GAGUGAGAAAGCCAGAGACTT against Acaa1a	0.188 (inactive)
GGAGGAUUCAUGCUUUGUUTT against Morc2b	0.238 (inactive)
GGAGAUGAGGUGAAGUGGATT against Acsm4	-0.213 (inactive)
GCUGCUCCCUCUAAUAAAATT against Cbr1	-0.913 (inactive)
GGGCACAAAGAUAUGAAUATT against Lgals3bp	0.147 (inactive)
GGGAGAGCUGCUGUUUUUCTT against Rxfp3	1.46 (inactive)
CCAACGAAGCCAAUAAAUGTT against Pmis2	-2.12 (active)
GGCUGAAGACACUGAACACTT against Olfr643	-2.51 (active)

Sequence	z-score
GGACUUGACCCUGUCUUUGTT against Ostm1	0.871 (inactive)
GGGUGUGUUGGAUACCUAUTT against Adig	2.03 (active)
GAGAAGAAAAAAUGCAGUGTT against Olfr825	0.0375 (inactive)
CGCAUUUUAGUUCAUCUGUTT against Sowahb	-0.669 (inactive)
CCAAAUUAUCACCCUGUUCTT against Olfr763	-0.0232 (inactive)
GGAGCUUCGUGGAUAAGAGTT against Padi3	-1.79 (inactive)
GGACAAGAACCUGAAGCGGTT against Cdk5r1	-0.355 (inactive)
GGAGAUCAGCUGUCUAAUGTT against Tmem237	-0.207 (inactive)
GCAUCCACCUCAACGAUAUTT against Dlg3	-1.33 (inactive)
GGAAGGUGUUCGUAGAGAATT against Mad2l1	0.0941 (inactive)
GGAGGAUGCAAUUUUUAACTT against Sult1e1	0.771 (inactive)
CCAAUUGGGCCACACGUAATT against Tial1	1.15 (inactive)
CGAGCUUUCACUGCUACAGTT against Ppargc1b	-1.35 (inactive)
CCAACAAUUCUGCCAAGACTT against Arrb2	-2.57 (active)
CCUUGGCAGGUAUAGUGUUTT against Klk9	-1.09 (inactive)
GGACUCUUUUAUGAGUUUGTT against Lims1	0.757 (inactive)
CGCCACACACCAUCACAUUTT against Scap	-0.0743 (inactive)
GGUUCAAAAGUCGAGCGAATT against Nudt9	-0.137 (inactive)
GGUGAAAUUCUGAAUGAAATT against Gatb	-0.0515 (inactive)
CCUGAGUCUCGGUUCACAATT against Kif12	-2.13 (active)
GGAAAACAAGUGGAAAGGGTT against C130071C03Rik	1.54 (inactive)
GCUUCAACAGUAAUAAUCGTT against Adamtsl1	2.75 (active)
GCGUAUUUCCUUUCGGAGUTT against Exoc3	0.116 (inactive)

Sequence	z-score
CGAGAUUGUGCUGAUAGAGTT against Nptx2	0.533 (inactive)
GGACUUUCACAGACCACUUTT against Rgma	0.999 (inactive)
GGCGCAUUACCAGAGCUUCTT against Tnpo2	-0.425 (inactive)
GCCACAACAACUUGAGCAGTT against Amigo1	2.36 (active)
GGAGAAACUGGCUUUCUCUTT against Zp3	0.918 (inactive)
CGCAAGAUCCUCAAACGAGTT against Proc	-0.358 (inactive)
GGCUUUGUGGACUUAAUUATT against Cyb5r2	-1 (inactive)
GGUUGAUUCCAACGACAUCTT against Tinagl1	-0.173 (inactive)
GGGCAACGUAUUCACAUUATT against Manbal	2.86 (active)
GGAUUUCCUUUUAAGACUUTT against Rab3il1	-0.71 (inactive)
GGAAACUUUUGGAAGACUATT against Jmjd6	2.02 (active)
GGCUCCUGGUUCUACAUCCTT against Itpr2	-2.54 (active)
GGGAAGAGCCCUAAUAUUATT against Aldh1a2	-0.098 (inactive)
GGACCUGGAGAAAUUGAAGTT against Nlrp6	1.82 (inactive)
GCAUUCACCGUACGUAUUCTT against Id4	0.187 (inactive)
GCAGUGCGAUUGCUUACAGTT against Tube1	1.07 (inactive)
CGCUGAAGUCUUUUCACAATT against Baiap2	0.286 (inactive)
GGCUGCCUUCAUCUUUUCUTT against Fth1	0.873 (inactive)
GGCAGUUAUGAUAAAGAUUTT against Slc25a16	-0.896 (inactive)
CCGAACAGAGGAAGAAGGCTT against Olfr816	0.281 (inactive)
GGUCCAUACAAGUGUUUGATT against Camk2b	-0.15 (inactive)
GGAAAUCUUUGAGUUUGAATT against Clca1	-0.0578 (inactive)
GCGCAGAAGAGGCUAUUAUTT against Asprv1	-0.125 (inactive)
